In PubChem BioAssay AID504577 (NMMLSC, 2011) one finds response data, which are given here for 25 molecules.

In all, about 350,000 compounds went through this assay and about 1,300 (0.37%) were called active. The full list was thinned out, with actives kept by preference. A number with no mark means an inactive call. No stated cut-off is given here; in the data, active means response mostly above about 7.3% (no sharp cut-off); inactive means mostly below about 5.4%.

The test can be described thus: yeast vacuolar ATPase proton transport modulators – pHLuorin cytosolic pH fluorescence, primary screen (AID 504577). Further: actives read high. Particulars: S. cerevisiae, at 10 µM, hits give high values.
For `O=C(C1=C[C@H](c2ccc(C(F)(F)F)cc2)C[C@H](OCc2ccc(CO)cc2)O1)N1CCN(Cc2ccccc2)CC1`, the response was 3.16%.
To `COc1ccccc1CNC(=O)COC(=O)c1cccs1` belongs -4.49%; to `O=C(NC1CCN(Cc2ccccc2)CC1)c1cc(Br)c(Br)[nH]1`, 10.4% (active).
On to `CCCC[C@@H]1CN=C(N)N1CCc1cccc(F)c1`, for which the response is 0.99%.
To `COc1ccc(OC)c(CNC(=O)CCc2nc(-c3cccs3)no2)c1` belongs -0.51%; to `COc1ccc(CN2CCCC(C(=O)c3ccc(Cl)cc3)C2)cc1Cn1cncn1` (stereo not given), -2.81%.
To `CCCc1cc(=O)[nH]c(SCc2cc(=O)oc3c(C)c(C)ccc23)n1` belongs -2.17%.
To `O=C1NC(c2ccc(-c3ccccc3[N+](=O)[O-])o2)C(C(=O)c2ccc(Cl)cc2)C(O)(C(F)(F)F)N1` (stereo not given) belongs -0.4%; to `CCCc1cc(=O)[nH]c(SCc2ccc(C#N)cc2)n1`, 11.9% (active).
As to `O=C1OCC2=C1C(c1ccccc1)CC(=O)N2c1cccc(F)c1` (stereo not given), the response is 18.5% (active).
To `O=C(COc1ncnc2c(Cl)cc(Cl)cc12)N1CCN(S(=O)(=O)c2ccccc2)CC1` belongs 2.02%; to `O=C(C1=C[C@H](c2coc3ccccc3c2=O)C[C@H](OCc2ccc(CO)cc2)O1)N1CCN(Cc2ccccc2)CC1`, 2.61%; to `O=C(Nc1ccncc1)c1ccccc1[N+](=O)[O-]`, 1.22%.
To `COc1ccc(S(=O)(=O)N2CCC(C(=O)OCC(=O)c3ccccc3)CC2)cc1[N+](=O)[O-]` belongs -4.5%.
To `c1ccc(CNc2ncnc3[nH]ncc23)cc1` belongs -0.7%.
Take `CCCc1cc(=O)oc2cc(OCC(=O)Nc3ccc(CN4CCOCC4)cc3)c(Cl)cc12`: the response is -2.48%.
Consider `COc1cc(CN2CCCC(C(=O)c3ccc(SC)cc3)C2)cc(Cl)c1O` (stereo not given), for which the response is 13.8% (active).
As for `Cc1nnsc1C(=O)N/N=C/c1cccc(C(F)(F)F)c1`, the figure is 3.26%.
As for `O=C(Nc1ccc(S(=O)(=O)Nc2nccs2)cc1)c1cc(-c2ccncc2)nc2ccccc12`, the figure is 2.45%; as for `Cc1cc(CO)nn1-c1ccc([N+](=O)[O-])cc1`, 15.4% (active).
Turning to `C=CCOC(=O)N1CCC2CC1c1cc(-c3ccc(OC)cc3)ccc12` (stereo not given), the response is -1.16%.
As to `COCCN1C2=C(COC(C)(C)C2)C(=S)NC1c1ccccc1` (stereo not given), the response was 1.2%.
For `COc1cc(=O)[nH]c(=O)n1C(=O)Cc1ccccc1`, the response is -1.96%.
To `COc1ccc(N2CCN(C(=O)CNC(=O)c3ccc(Br)o3)CC2)cc1` belongs 4.07%; to `Cc1ccccc1NC(=O)N1CCCC1C(=O)NCc1ccccc1` (stereo not given), -1.65%.
